According to paper PMC7862700, “An all-to-all approach to the identification of sequence-specific readers for epigenetic DNA modifications on cytosine”:

Columns and labels:
Experiment in all cases: DAPPL (digital affinity profiling via proximity ligation, sequencing); 10 mM Tris-HCl pH 7.5, 50 mM NaCl, 1 mM DTT, 4% glycerol, room temperature, 30 min; GST-TFs on glutathione beads, 16-mer random dsDNA library, 0.1% formaldehyde crosslink after washing; high values mean tight binding
FEV = target: T1, FEV (Homo sapiens, UniProt Q99581 1-238); conditions: protein: recombinant; tags: N-terminal GST; dsDNA, one strand shown
T1 sequence: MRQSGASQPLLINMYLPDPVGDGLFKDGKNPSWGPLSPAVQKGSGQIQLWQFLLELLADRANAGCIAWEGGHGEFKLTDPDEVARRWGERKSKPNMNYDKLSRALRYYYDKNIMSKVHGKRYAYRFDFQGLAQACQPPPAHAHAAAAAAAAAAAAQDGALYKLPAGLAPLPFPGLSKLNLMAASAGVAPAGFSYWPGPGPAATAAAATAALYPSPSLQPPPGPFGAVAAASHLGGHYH
Method in brief: (§1)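 Each value of binding signal is a hexamer's read frequency for a factor divided by the same hexamer's frequency in the tag-only sample. Barcoded, bead-captured GST fusions of human transcription factors made in yeast were pooled with that sample and incubated with 200 nmole of a random double-stranded 16-mer DNA library in Tris/NaCl/DTT/glycerol buffer at room temperature for 30 min. Washing, 0.1% formaldehyde crosslinking, proximity ligation, PCR and Illumina NextSeq500 sequencing followed.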

ETV5 = ETV5 (Homo sapiens, UniProt P41161 1-510); conditions: protein: recombinant; tags: N-terminal GST; dsDNA, one strand shown
Chain of ETV5 (P41161 whole entry): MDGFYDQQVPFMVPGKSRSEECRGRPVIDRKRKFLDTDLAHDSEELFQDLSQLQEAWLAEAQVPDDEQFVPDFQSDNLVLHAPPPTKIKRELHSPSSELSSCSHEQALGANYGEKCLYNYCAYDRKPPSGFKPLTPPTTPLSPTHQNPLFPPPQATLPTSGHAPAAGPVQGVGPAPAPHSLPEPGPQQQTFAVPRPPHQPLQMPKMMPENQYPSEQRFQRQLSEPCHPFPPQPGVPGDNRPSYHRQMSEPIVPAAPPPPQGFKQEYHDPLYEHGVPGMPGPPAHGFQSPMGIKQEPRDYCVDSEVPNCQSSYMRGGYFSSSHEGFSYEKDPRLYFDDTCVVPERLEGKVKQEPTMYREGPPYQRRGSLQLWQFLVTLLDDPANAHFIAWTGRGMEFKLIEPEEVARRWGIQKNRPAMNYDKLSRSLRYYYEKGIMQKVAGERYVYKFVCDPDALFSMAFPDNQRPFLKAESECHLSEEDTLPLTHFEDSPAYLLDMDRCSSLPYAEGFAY
Method in brief: as §1

HSF1 = HSF1 (Homo sapiens, UniProt Q00613 1-529); conditions: protein: recombinant; tags: N-terminal GST; chain copies: 3; dsDNA, one strand shown
Chain of HSF1 (Q00613 whole entry): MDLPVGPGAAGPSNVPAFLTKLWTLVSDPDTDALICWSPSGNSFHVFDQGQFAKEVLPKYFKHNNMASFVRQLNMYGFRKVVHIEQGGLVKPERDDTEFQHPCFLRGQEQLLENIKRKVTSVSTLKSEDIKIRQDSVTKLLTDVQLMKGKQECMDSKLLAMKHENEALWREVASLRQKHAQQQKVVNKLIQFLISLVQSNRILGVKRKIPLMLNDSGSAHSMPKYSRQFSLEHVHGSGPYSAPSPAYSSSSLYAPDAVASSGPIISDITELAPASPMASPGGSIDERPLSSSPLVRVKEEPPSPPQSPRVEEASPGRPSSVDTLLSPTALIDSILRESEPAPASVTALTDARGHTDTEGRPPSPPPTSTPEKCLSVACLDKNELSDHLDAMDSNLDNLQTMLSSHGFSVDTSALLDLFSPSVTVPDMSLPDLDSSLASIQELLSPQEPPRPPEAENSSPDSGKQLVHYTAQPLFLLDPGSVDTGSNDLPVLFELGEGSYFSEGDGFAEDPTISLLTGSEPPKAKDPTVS
Method in brief: as §1

SPIC = target: T2, SPIC (Homo sapiens, UniProt Q8N5J4 1-248); conditions: protein: recombinant; tags: N-terminal GST; dsDNA, one strand shown
T2 sequence: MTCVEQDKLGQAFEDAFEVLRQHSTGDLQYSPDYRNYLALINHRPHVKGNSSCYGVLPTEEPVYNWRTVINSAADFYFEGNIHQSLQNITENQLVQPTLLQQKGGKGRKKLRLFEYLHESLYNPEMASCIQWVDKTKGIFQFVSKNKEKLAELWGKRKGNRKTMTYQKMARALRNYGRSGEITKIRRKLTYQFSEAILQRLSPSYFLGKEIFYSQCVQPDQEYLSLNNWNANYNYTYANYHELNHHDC
Method in brief: as §1

ELF4 = ELF4 (Homo sapiens, UniProt Q99607 1-663); conditions: protein: recombinant; tags: N-terminal GST; dsDNA, one strand shown
Chain of ELF4 (Q99607 whole entry): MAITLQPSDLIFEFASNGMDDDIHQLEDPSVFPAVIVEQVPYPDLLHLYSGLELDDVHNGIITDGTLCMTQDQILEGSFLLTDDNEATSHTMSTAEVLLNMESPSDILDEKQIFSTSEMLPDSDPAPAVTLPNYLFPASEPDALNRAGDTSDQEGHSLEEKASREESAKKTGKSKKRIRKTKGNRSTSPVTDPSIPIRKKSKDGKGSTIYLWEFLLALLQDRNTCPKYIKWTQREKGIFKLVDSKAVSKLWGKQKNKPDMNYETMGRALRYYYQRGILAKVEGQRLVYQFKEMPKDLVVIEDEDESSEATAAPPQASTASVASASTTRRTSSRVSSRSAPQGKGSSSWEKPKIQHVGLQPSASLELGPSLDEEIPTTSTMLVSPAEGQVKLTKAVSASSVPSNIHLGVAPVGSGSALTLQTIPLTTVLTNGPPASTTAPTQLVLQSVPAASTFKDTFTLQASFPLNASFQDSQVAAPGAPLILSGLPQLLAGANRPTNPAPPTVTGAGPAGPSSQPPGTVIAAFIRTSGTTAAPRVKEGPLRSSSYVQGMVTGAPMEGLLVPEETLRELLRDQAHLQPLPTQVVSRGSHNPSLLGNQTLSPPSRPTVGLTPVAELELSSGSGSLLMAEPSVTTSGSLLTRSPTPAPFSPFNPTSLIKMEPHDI
Method in brief: as §1

ELK4 = target: T3, ELK4 (Homo sapiens, UniProt P28324-2 1-405); conditions: protein: recombinant; tags: N-terminal GST; dsDNA, one strand shown
T3 sequence: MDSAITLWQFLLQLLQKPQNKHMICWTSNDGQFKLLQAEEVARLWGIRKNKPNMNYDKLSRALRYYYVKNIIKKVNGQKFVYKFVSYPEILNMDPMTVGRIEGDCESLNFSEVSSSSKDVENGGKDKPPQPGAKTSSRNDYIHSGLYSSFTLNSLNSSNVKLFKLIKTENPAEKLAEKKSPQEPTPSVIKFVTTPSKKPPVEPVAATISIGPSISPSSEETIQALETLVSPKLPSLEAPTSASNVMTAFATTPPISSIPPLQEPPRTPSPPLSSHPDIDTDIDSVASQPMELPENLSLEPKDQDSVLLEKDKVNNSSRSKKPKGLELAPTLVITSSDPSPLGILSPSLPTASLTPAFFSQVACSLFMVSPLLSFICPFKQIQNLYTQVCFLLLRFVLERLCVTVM
Method in brief: as §1

ETV2 = target: T4, ETV2 (Homo sapiens, UniProt O00321 1-342); conditions: protein: recombinant; tags: N-terminal GST; dsDNA, one strand shown
T4 sequence: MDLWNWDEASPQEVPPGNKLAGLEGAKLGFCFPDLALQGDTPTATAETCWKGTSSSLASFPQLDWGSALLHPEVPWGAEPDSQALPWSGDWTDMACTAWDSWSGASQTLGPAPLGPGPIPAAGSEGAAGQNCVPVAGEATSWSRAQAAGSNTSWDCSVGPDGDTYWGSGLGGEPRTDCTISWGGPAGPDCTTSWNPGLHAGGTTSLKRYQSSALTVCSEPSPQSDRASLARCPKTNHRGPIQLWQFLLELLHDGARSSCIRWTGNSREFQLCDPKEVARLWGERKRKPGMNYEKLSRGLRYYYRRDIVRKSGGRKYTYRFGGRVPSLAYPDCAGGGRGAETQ
Method in brief: as §1

ELF3 = target: T5, ELF3 (Homo sapiens, UniProt P78545 1-371); conditions: protein: recombinant; tags: N-terminal GST; dsDNA, one strand shown
T5 sequence: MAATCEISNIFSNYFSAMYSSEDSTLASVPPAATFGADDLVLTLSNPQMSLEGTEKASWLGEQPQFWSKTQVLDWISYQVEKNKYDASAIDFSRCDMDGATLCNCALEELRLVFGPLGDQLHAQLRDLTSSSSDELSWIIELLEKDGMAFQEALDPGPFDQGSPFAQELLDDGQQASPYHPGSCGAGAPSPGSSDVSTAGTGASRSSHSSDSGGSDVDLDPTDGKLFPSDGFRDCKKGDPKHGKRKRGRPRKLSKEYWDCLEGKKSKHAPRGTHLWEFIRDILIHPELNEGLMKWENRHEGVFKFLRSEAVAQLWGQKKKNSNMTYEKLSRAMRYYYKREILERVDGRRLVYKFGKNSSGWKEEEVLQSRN
Method in brief: as §1

CRX = CRX (Homo sapiens, UniProt O43186 1-299); conditions: protein: recombinant; tags: N-terminal GST; dsDNA, one strand shown
Chain of CRX (O43186 whole entry): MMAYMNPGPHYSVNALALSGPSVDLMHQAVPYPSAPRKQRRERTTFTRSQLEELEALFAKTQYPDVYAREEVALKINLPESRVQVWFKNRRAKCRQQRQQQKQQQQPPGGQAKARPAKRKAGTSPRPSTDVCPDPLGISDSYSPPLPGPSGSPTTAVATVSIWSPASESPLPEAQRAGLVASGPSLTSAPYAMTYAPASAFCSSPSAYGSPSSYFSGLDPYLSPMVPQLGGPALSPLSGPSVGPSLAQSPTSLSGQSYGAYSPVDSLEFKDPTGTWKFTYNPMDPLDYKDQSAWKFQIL
Method in brief: as §1

ETV1 = ETV1 (Homo sapiens, UniProt P50549 1-477); conditions: protein: recombinant; tags: N-terminal GST; dsDNA, one strand shown
Chain of ETV1 (P50549 whole entry): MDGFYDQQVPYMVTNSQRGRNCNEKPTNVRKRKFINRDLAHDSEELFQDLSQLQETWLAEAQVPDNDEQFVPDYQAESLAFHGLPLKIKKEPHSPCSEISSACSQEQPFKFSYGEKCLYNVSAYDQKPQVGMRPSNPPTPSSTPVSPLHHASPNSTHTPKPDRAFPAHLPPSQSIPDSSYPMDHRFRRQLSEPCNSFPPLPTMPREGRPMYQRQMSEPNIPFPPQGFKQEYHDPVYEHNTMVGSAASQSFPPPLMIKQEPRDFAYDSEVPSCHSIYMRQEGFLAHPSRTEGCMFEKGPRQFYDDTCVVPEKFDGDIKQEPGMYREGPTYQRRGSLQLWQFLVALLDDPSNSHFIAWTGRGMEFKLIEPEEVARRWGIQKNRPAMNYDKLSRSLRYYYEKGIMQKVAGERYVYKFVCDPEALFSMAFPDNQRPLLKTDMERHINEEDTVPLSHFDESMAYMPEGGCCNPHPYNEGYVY
Method in brief: as §1

ERF = target: T6, ERF (Homo sapiens, UniProt P50548 1-548); conditions: protein: recombinant; tags: N-terminal GST; dsDNA, one strand shown
T6 sequence: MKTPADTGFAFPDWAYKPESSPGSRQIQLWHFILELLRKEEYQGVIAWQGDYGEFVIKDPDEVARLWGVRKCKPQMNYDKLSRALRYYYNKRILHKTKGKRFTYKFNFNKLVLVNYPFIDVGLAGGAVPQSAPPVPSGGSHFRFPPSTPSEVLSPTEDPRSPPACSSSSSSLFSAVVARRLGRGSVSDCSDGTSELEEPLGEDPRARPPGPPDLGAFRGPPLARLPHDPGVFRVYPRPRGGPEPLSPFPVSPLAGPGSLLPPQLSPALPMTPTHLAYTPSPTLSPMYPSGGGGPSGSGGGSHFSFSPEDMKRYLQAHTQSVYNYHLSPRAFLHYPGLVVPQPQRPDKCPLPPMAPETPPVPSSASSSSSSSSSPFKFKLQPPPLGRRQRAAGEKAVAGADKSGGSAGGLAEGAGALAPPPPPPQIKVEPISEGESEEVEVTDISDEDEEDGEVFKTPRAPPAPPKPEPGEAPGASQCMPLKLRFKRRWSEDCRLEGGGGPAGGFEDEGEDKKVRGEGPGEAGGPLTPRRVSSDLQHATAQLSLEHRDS
Method in brief: as §1

ETV3L = target: T7, ETV3L (Homo sapiens, UniProt Q6ZN32 1-361); conditions: protein: recombinant; tags: N-terminal GST; dsDNA, one strand shown
T7 sequence: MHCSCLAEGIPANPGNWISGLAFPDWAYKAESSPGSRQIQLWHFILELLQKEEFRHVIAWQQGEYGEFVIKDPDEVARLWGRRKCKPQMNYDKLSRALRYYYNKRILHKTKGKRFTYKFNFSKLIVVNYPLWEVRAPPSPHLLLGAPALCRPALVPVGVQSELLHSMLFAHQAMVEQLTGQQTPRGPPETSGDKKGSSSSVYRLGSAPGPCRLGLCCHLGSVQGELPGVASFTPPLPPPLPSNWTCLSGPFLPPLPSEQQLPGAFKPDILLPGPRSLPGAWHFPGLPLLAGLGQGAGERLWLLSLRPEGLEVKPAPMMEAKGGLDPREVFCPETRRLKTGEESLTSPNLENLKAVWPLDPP
Method in brief: as §1

ETS2 = target: T8, ETS2 (Homo sapiens, UniProt P15036 1-469); conditions: protein: recombinant; tags: N-terminal GST; dsDNA, one strand shown
T8 sequence: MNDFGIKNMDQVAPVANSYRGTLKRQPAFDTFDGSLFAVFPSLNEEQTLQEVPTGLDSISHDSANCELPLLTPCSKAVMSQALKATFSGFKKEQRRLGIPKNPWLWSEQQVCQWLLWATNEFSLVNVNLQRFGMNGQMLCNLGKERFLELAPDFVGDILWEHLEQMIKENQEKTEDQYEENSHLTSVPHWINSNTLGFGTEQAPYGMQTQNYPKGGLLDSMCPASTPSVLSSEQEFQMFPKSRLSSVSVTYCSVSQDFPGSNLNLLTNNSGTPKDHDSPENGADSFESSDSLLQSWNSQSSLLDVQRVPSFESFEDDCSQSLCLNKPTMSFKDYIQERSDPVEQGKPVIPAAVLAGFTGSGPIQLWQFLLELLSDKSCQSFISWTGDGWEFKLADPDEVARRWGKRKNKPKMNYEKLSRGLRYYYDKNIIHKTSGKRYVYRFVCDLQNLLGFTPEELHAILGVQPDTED
Method in brief: as §1

SPDEF = target: T9, SPDEF (Homo sapiens, UniProt O95238 1-335); conditions: protein: recombinant; tags: N-terminal GST; dsDNA, one strand shown
T9 sequence: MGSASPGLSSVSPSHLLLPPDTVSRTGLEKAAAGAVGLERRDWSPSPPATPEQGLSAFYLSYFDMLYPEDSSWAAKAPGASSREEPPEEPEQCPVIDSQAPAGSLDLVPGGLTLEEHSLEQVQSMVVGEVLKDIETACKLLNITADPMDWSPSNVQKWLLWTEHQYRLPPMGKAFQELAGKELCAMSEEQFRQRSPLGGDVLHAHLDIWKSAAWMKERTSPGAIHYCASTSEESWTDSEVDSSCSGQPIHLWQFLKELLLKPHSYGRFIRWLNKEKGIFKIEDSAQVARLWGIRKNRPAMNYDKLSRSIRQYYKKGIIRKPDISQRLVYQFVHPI
Method in brief: as §1

ETV7 = target: T10, ETV7 (Homo sapiens, UniProt Q9Y603 1-341); conditions: protein: recombinant; tags: N-terminal GST; dsDNA, one strand shown
T10 sequence: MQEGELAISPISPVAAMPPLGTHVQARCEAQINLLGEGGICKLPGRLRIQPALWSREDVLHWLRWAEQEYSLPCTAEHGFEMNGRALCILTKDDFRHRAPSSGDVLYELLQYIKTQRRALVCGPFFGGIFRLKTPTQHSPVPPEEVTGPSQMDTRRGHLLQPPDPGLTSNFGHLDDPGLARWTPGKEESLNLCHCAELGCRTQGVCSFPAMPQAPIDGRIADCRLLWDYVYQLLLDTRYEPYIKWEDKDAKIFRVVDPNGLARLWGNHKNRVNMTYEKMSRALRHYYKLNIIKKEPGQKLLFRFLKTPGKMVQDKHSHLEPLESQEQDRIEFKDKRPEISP
Method in brief: as §1

ELF5 = target: T11, ELF5 (Homo sapiens, UniProt Q9UKW6-2 1-255); conditions: protein: recombinant; tags: N-terminal GST; dsDNA, one strand shown
T11 sequence: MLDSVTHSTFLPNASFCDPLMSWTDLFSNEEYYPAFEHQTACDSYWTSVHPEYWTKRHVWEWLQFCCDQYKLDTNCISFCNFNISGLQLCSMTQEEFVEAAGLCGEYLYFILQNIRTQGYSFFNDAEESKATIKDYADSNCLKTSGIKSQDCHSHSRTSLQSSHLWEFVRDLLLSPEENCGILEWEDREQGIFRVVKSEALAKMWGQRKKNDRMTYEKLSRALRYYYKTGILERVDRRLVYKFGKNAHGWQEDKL
Method in brief: as §1

ETV3 = target: T12, ETV3 (Homo sapiens, UniProt P41162-2 1-143); conditions: protein: recombinant; tags: N-terminal GST; dsDNA, one strand shown
T12 sequence: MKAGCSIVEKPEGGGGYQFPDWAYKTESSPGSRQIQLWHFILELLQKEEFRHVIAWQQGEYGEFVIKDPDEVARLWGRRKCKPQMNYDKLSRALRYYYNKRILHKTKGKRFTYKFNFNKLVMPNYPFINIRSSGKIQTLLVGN
Method in brief: as §1

ETV6 = ETV6 (Homo sapiens, UniProt P41212 1-452); conditions: protein: recombinant; tags: N-terminal GST; dsDNA, one strand shown
Chain of ETV6 (P41212 whole entry): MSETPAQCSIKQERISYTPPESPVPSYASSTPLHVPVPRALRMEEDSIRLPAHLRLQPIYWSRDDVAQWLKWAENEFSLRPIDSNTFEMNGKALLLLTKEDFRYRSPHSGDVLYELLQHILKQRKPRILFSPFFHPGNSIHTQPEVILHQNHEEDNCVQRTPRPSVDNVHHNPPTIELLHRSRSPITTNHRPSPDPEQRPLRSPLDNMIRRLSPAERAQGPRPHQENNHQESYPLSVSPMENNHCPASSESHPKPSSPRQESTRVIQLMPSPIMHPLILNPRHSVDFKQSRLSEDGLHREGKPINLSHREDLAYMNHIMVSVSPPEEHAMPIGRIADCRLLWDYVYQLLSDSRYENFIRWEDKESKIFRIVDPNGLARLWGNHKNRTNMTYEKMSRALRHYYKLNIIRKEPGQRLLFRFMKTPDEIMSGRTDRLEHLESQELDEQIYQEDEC
Method in brief: as §1

In the case of TTTCAG, the binding signal (FEV) is reported as 1.3 fold enrichment (6-mer frequency, TF over GST control), the binding signal (ETV5) is reported as 1.28 fold enrichment (6-mer frequency, TF over GST control) and the binding signal (HSF1) is reported as 1.3 fold enrichment (6-mer frequency, TF over GST control). The binding signal (SPIC) was 1.14 fold enrichment (6-mer frequency, TF over GST control), the binding signal (ELF4) was 1.33 fold enrichment (6-mer frequency, TF over GST control) and the binding signal (ELK4) was 1.38 fold enrichment (6-mer frequency, TF over GST control). The binding signal (ETV2) was 1.43 fold enrichment (6-mer frequency, TF over GST control), the binding signal (ELF3) was 1.24 fold enrichment (6-mer frequency, TF over GST control) and the binding signal (CRX) was 1.31 fold enrichment (6-mer frequency, TF over GST control). For the same sequence, the binding signal (ETV1) was 1.39 fold enrichment (6-mer frequency, TF over GST control), the binding signal (ERF) was 1.38 fold enrichment (6-mer frequency, TF over GST control) and the binding signal (ETV3L) was 1.31 fold enrichment (6-mer frequency, TF over GST control). For the same sequence, the binding signal (ETS2) was 1.27 fold enrichment (6-mer frequency, TF over GST control), the binding signal (SPDEF) was 1.37 fold enrichment (6-mer frequency, TF over GST control) and the binding signal (ETV7) was 1.13 fold enrichment (6-mer frequency, TF over GST control). For the same sequence, the binding signal (ELF5) was 1.28 fold enrichment (6-mer frequency, TF over GST control), the binding signal (ETV3) was 1.27 fold enrichment (6-mer frequency, TF over GST control) and the binding signal (ETV6) was 1.31 fold enrichment (6-mer frequency, TF over GST control).
